Activity calls are given as the source filed them. The calls were made as follows: active = hit-call score of the fitted dose curve at least 0.9, where 1 is the maximum; inactive = score below 0.9.
assay: ATG_M_32_CIS: Attagene CIS-FACTORIAL HepG2 Assay for M32 Transcription Factor (Internal Marker) (AID 2282949); settings: HepG2 Attagene cis-factorial M32 reporter, mRNA; actives raise or lower the signal;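 also: background control marker of the multiplexed CIS panel rather than a real target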
Protocol: ATG_CIS is a cell-based, multiplexed-readout assay that uses HepG2, a human liver cell line, with measurements taken at 24 hours after chemical dosing in a 24-well plate.ATG_M_32_CIS is one of 52 assay component(s) measured or calculated from the ATG_CIS assay. It is designed to make measurements of mRNA induction, a form of inducible reporter, as detected with fluorescence intensity signals by Reverse transcription polymerase chain reaction (RT-PCR) and Capillary electrophoresis technology.Data from the assay component ATG_M_32_CIS was analyzed into 1 assay endpoint. This assay endpoint, ATG_M_32_CIS, was analyzed with bidirectional fitting relative to DMSO as the negative control and baseline of activity. Using a type of inducible reporter, measures of mRNA for gain or loss-of-signal activity can be used to understand the background control at the transcription factor-level as they relate to the gene . Furthermore, this assay endpoint can be referred to as a secondary readout, because this assay has produced multiple assay endpoints where this one serves a background control function. To generalize the intended target to other relatable targets, this assay endpoint is annotated to the background measurement intended target family, where the subfamily is internal marker.
Human liver HepG2 cells are transiently transfected with multiple reporter transcription units (MRTUs) in 6-well plates using FuGene 6 reagent (Roche; 3 ml FuGene/1 mg DNA). The MRTU constructs are regulated by a cis-regulating element (promoter). […] A major difference between the CIS and TRANS system is that in CIS activities of endogenous TFs are measured, whereas the TRANS assay evaluates changes in activities of exogenous, chimeric NR-Gal4 proteins. […] At the end of 24 hour incubation, total RNA was isolated using TriZol reagent (Invitrogen). The isolated RNA is then reverse-transcribed using oligo(dT) primer and Mo-MLV reverse transcriptase (Invitrogen) with DNAse I (Ambion) treatment for 30 min. The one-tenth of the produced cDNA was amplified by PCR using Taq DNA polymerase (Invitrogen) and two reporter sequence-specific primers. The PCR products were fluorescently labeled by primer extension with 6-arboxyfluorescein (6-FAM) 5'-labeled reporter sequence-specific primer (2 min at 95 C, 20 s at 68 C and 10 min at 72 C) and these products were digested with 5U of HpaI (New England Biolabs) for 2h at 37 C. The fragments were purified using Qiaquick PCR columns (Qiagen), analyzed on an ABI 3130xL genetic analyzer (Applied Biosystems) with peak positions identified by using a set of X-rhodamine (ROX)-labeled MapMarker1000 molecular weight standards (BioVentures). The raw capillary electrophoresis data was processed using Attagraph software (Attagene).

outcome, inactive:
O=C(O)CCCCCCCCCCC(=O)O
CC(C)(CO)[N+](=O)[O-]
Cc1ccc(Nc2ccc(O)c3c2C(=O)c2ccccc2C3=O)cc1
O=[N+]([O-])c1ccc(Nc2ccc(Nc3ccccc3)c(S(=O)(=O)O)c2)c([N+](=O)[O-])c1
Clc1nc(C(Cl)(Cl)Cl)c(Cl)c(Cl)c1Cl
CC1(C)[C@H](C(=O)OCc2cccc(Oc3ccccc3)c2)[C@@H]1C=C(Cl)Cl
CN(C)c1ccc(O)c2c1C[C@H]1C[C@H]3[C@H](N(C)C)C(=O)C(C(N)=O)=C(O)[C@@]3(O)C(=O)C1=C2O
NCCOCCO
C=COCCOCCOCCOC=C
COc1cc(C(C)(C)C)c(O)c(C(C)(C)C)c1
CCCC(=O)C(C)=O
O=C(O)c1cn(C2CC2)c2cc(N3CCNCC3)c(F)cc2c1=O
CCCCCCCCCCCCN(CCCCCCCCCCCC)CCCCCCCCCCCC
CCN(CC)CCOC(=O)c1ccc(N)cc1
C=C(C)C(=O)NCCCN(C)C
CCCCCCCCCCCCCCCC(=O)O
CC(=O)C=CC1=C(C)CCCC1(C)C
CN1[C@@H]2CC(OC(=O)[C@H](CO)c3ccccc3)C[C@H]1[C@@H]1O[C@@H]12 (stereo not given in full)
O=C(O)c1cn(-c2ccc(F)cc2)c2cc(N3CCNCC3)c(F)cc2c1=O
CCCCCCCCC=O
CCCCCNCCCCC
CC(CC(C)(C)C)CC(C)(C)CC(C)(C)C (stereo not given)
CC1CC(OC(=O)c2ccccc2O)CC(C)(C)C1 (stereo not given)
C=CC(=O)OCC(O)COc1ccccc1 (stereo not given)
COC(C)CCO (stereo not given)
CCCCCCCCCCN
N#Cc1ccccc1
C[C@]12CC[C@H]3[C@@H](CCC4=CC(=O)CC[C@@]43C)[C@@H]1CC[C@@H]2C(=O)CO
CC(C)Oc1ccccc1O
CCCOCC(C)O (stereo not given)
CC(C)(C#N)c1cc(Cn2cncn2)cc(C(C)(C)C#N)c1
C=C(C)C(=O)Nc1ccc(Cl)c(Cl)c1
CCCc1c(OCCCOc2ccc(OCC(=O)O)cc2)ccc(C(C)=O)c1O
CCCC(=O)c1cc(O)c(O)cc1O
CNC(=O)Oc1ccc2c(c1)[C@]1(C)CCN(C)[C@@H]1N2C
CCCCOCCOCCSC#N
O=C(Nc1ccccc1)c1cc([N+](=O)[O-])ccc1Cl
O=C1CCc2ccccc2O1
CCCCCCOC(=O)CCCCC
COC(=O)c1ccc(C)cc1
